This note sets out measurements from PubChem BioAssay (Tox21).

Inconclusive results are not listed. The source made the active and inactive calls. Unless noted, calls come from the whole dose curve; as a rule, active = well fitted curve in the direction sought with a large enough effect in the repeat runs; inconclusive = weak or mixed curves; inactive = no such curve, though single readings can be large; an effect the other way counts as inactive or inconclusive.

Test [1] addresses Aryl hydrocarbon receptor (Homo sapiens) (UniProt P35869). The test can be described thus: qHTS assay to identify small molecule that activate the aryl hydrocarbon receptor (AhR) signaling pathway (AID 743085).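 For activation: HG2L7.5c1 human HepG2 liver cells with stably integrated DRE-driven firefly reporter; series mostly up to about 70 µM.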 Note: nearly all actives have a fitted effect of over 15% in size. Note: potency is the fitted concentration of half-maximal effect. The essentials: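 HepG2 cells (HG2L7.5c1) stably carrying a firefly luciferase reporter driven by 20 dioxin responsive elements were exposed to compound for 24 h at 37C after a 5 h settling period; luminescence rise (ONE-Glo) indicated activation.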

Test [2] is described as follows: qHTS assay to identify small molecule that activate the aryl hydrocarbon receptor (AhR) signaling pathway - cell viability counter screen (AID 743086). Note: series mostly up to about 70 µM; nearly all actives have a fitted effect of over 45% in size. The essentials: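 Cytotoxicity counter screen: CellTiter-Fluor signal (30 min, 37 C) in 4000 HepG2 cells/well carrying the DRE-luciferase reporter, following 24 h compound exposure at 37 C.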
Test [3] has as its target Peroxisome proliferator-activated receptor gamma (Homo sapiens) (UniProt P37231). As to the kind of experiment: qHTS assay to identify small molecule agonists of the peroxisome proliferator-activated receptor gamma (PPARg) signaling pathway (AID 743094; active = well fitted activation curve with a large enough effect in the signal ratio in the repeat runs, not every such curve was filed as active; the % refers to the signal ratio). An outline of the steps:
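Reporter activation was scored by fluorescence of cleaved LiveBLAzer B/G substrate (1 h, room temperature) in PPARg-bla HEK293H cells previously treated 17 h at 37C with DMSO-dissolved compounds.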

Test [4] is described as follows: qHTS assay to identify small molecule antagonists of the peroxisome proliferator-activated receptor gamma (PPARg) signaling pathway - cell viability counter screen (AID 743194). Note: nearly all actives have a fitted effect of over 55% in size. The note with it: Potency: co-treated with 50 nM rosiglitazone. An outline of the steps:
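Viability was measured as CellTiter-Glo luminescence in GeneBLAzer PPARg UAS-bla HEK293H cells. These cells had been exposed 17 h at 37 C to compounds together with rosiglitazone at 50 nM final, with the beta-lactamase readout taken in the same wells.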

Test [5] is described as follows: qHTS assay for small molecule agonists of the antioxidant response element (ARE) signaling pathway (AID 743202; active = well fitted activation curve with a large enough effect in the signal ratio in the repeat runs, not every such curve was filed as active; the % refers to the signal ratio). An outline of the steps: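 After 16 hours of compound treatment at 37 C, HepG2 cells with a stably integrated ARE-driven beta-lactamase reporter were loaded 2 hours at room temperature with LiveBLAzer B/G FRET substrate and fluorescence intensity measured.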

Test [6] in a line: qHTS assay for small molecule agonists of the antioxidant response element (ARE) signaling pathway - cell viability counter screen (AID 743203; calls by dose curve; note: nearly all actives have a fitted effect of over 55% in size). An outline of the steps: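 Viability counter screen: stably transfected ARE-bla HepG2 line, 16 hrs compound exposure at 37C/5% CO2, ATP-based CellTiter-Glo luminescence measured in the reporter wells.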
The nature of test [7]: qHTS assay for small molecule activators of the heat shock response signaling pathway - cell viability counter screen (AID 743209). Note: nearly all actives have a fitted effect of over 50% in size. The essentials: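 Viability of HSE-bla HeLa cells is measured with CellTiter-Glo in the wells already used for the reporter read. Compound exposure lasts 5 h at 37 C, and luminescence is read after 30 min at room temperature.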
Test [8] in a line: qHTS assay for small molecule activators of the heat shock response signaling pathway (AID 743210; active = well fitted activation curve with a large enough effect in the signal ratio in the repeat runs, with a control signal flat, not every such curve was filed as active; the % refers to the signal ratio; note: series mostly up to about 63 µM). An outline of the steps:
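Compound exposure lasted 5 h at 37 C in HeLa cells carrying a heat-shock-element-driven beta-lactamase reporter. Read-out: fluorescence intensity after 2.5 h room-temperature loading with LiveBLAzer B/G FRET substrate.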

Test [9] is described as follows: qHTS assay to identify small molecule agonists of the peroxisome proliferator-activated receptor delta (PPARd) signaling pathway - cell viability counter screen (AID 743211). Note: nearly all actives have a fitted effect of over 55% in size. An outline of the steps: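 PPARd-bla HEK293H cells (UAS-beta-lactamase reporter) were treated with compounds for 17 h at 37 C. Viability was then read in the same wells by CellTiter-Glo luminescence after 30 min at room temperature.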

Test [10] in a line: qHTS assay to identify small molecule antagonists of the peroxisome proliferator-activated receptor delta (PPARd) signaling pathway - cell viability counter screen (AID 743213). Note: nearly all actives have a fitted effect of over 50% in size. An outline of the steps: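 Viability counter-screen, qHTS format: PPARd-bla HEK293H, L165041 300 nM final, 17 h compound exposure at 37 C, CellTiter-Glo luminescence after 30 min RT.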
The target in test [11] is Peroxisome proliferator-activated receptor delta (Homo sapiens) (UniProt Q03181). The test can be described thus: qHTS assay to identify small molecule antagonists of the peroxisome proliferator-activated receptor delta (PPARd) signaling pathway (AID 743215; active = well fitted inhibition curve with a large enough effect in the signal ratio in the repeat runs, not every such curve was filed as active; the % refers to the signal ratio;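 note: cells stimulated with agonist L165041 at 300 nM final during compound exposure; series mostly up to about 62 µM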). The essentials: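 Plated HEK293H PPARd-bla cells rested 5 h at 37 C and 5% CO2. Compound, then agonist L165041 at 300 nM final, was added; 17 h at 37 C followed. Substrate loading, 2 h room temperature, fluorescence measured.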
Chain of Peroxisome proliferator-activated receptor delta (Homo sapiens) (Q03181 whole entry, looked up): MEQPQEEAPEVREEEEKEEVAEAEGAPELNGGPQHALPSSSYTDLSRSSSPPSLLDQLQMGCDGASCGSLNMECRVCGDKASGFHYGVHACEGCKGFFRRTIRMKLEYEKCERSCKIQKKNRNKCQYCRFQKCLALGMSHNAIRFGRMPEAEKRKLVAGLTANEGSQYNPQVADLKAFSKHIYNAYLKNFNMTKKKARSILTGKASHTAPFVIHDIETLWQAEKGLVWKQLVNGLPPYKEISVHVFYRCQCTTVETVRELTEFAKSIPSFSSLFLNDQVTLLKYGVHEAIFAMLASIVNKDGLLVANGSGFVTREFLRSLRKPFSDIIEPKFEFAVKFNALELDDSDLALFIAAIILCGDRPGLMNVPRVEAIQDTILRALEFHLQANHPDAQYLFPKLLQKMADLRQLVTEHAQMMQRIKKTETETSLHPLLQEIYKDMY

Test [12] concerns the target Bile acid receptor (Homo sapiens) (UniProt Q96RI1). The test can be described thus: qHTS assay to identify small molecule antagonists of the farnesoid-X-receptor (FXR) signaling pathway (AID 743217; active = well fitted inhibition curve with a large enough effect in the signal ratio in the repeat runs, not every such curve was filed as active; the % refers to the signal ratio). An outline of the steps: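 Screen of the Tox21 10K library in quantitative HTS format using FXR-UAS-bla HEK 293T reporter cells. Agonist chenodeoxycholic acid, 50 uM final, added with compounds; 16 h incubation at 37 °C; beta-lactamase FRET fluorescence measured.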

A short description of test [13]: qHTS assay to identify small molecule agonists of the farnesoid-X-receptor (FXR) signaling pathway - cell viability counter screen (AID 743218). Note: nearly all actives have a fitted effect of over 45% in size. The essentials:
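Viability of FXR-bla HEK 293T cells is measured by ATP-based CellTiter-Glo luminescence following 16 h compound treatment at 37 C and a prior 2 h room-temperature beta-lactamase substrate step.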

Test [14] concerns the target Bile acid receptor (Homo sapiens) (UniProt Q96RI1). The test can be described thus: qHTS assay to identify small molecule agonists of the farnesoid-X-receptor (FXR) signaling pathway (AID 743220; active = well fitted activation curve with a large enough effect in the signal ratio in the repeat runs, not every such curve was filed as active; the % refers to the signal ratio). The essentials:
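FXR-UAS-bla HEK 293T cells carrying a UAS-driven beta-lactamase reporter were plated for 5 h at 37C/5% CO2, then exposed to DMSO-dissolved Tox21 10K compounds for 16 h at 37C. A LiveBLAzer B/G FRET substrate was loaded for 2 h at room temperature before fluorescence reading.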

The nature of test [15]: qHTS assay to identify small molecule antagonists of the farnesoid-X-receptor (FXR) signaling pathway - cell viability counter screen (AID 743221; active = well fitted cell-killing curve with a large enough effect in the repeat runs, not every such curve was filed as active; note: nearly all actives have a fitted effect of over 50% in size). An outline of the steps: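 FXR-UAS-bla HEK 293T cells were treated with test compounds plus chenodeoxycholic acid (50 uM final) for 16 h at 37 C. Cell viability in the same wells was then read as CellTiter-Glo luminescence after 30 min at room temperature.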

Test [16] deals with Peroxisome proliferator-activated receptor gamma (Homo sapiens) (UniProt P37231). As to the kind of experiment: qHTS assay to identify small molecule antagonists of the peroxisome proliferator-activated receptor gamma (PPARg) signaling pathway (AID 743191; calls by dose curve; note: series mostly up to about 63 µM; nearly all actives have a fitted effect of over 30% in size). An outline of the steps:
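Beta-lactamase reporter under UAS control in HEK293H PPARg-bla cells; compound treatment 17 h at 37C. Read-out: fluorescence intensity after 1 h room-temperature incubation with LiveBLAzer B/G FRET substrate.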

The target of test [17] is Vitamin D3 receptor (Homo sapiens) (UniProt P11473). The test can be described thus: qHTS assay to identify small molecule agonists of the vitamin D receptor (VDR) signaling pathway (AID 743222; calls by dose curve). An outline of the steps:
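Fluorescence from cleaved LiveBLAzer B/G FRET substrate served as readout. VDR-bla cells had been treated 16 h at 37C with test compounds in DMSO, following a 4 h settling period, and substrate was loaded for 2 h at RT.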

Test [18] shares this target. The test can be described thus: qHTS assay to identify small molecule antagonists of the vitamin D receptor (VDR) signaling pathway (AID 743223; active = well fitted inhibition curve with a large enough effect in the signal ratio in the repeat runs, not every such curve was filed as active; the % refers to the signal ratio). An outline of the steps:
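VDR-bla cells were plated, incubated 4 h at 37C, then given compound and 1alpha,25-dihydroxyvitamin D3 (3 nM final). After 16 h at 37C, LiveBLAzer B/G FRET substrate was added for 2 h at room temperature and fluorescence read.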

The target in test [19] is Peroxisome proliferator-activated receptor delta (Homo sapiens) (UniProt Q03181). As to the kind of experiment: qHTS assay to identify small molecule agonists of the peroxisome proliferator-activated receptor delta (PPARd) signaling pathway (AID 743212; calls by dose curve). An outline of the steps:
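Beta-lactamase reporter readout: a ratiometric FRET signal from the LiveBLAzer substrate after 2 h at room temperature. Compound exposure at 37 °C in PPARδ-bla HEK293H cells driven by an upstream activator sequence.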

Test [20] is described as follows: qHTS assay to identify small molecule agonists of the vitamin D receptor (VDR) signaling pathway - cell viability counter screen (AID 743224). Note: series mostly up to about 63 µM; nearly all actives have a fitted effect of over 50% in size. The essentials:
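Compounds were pin-transferred onto VDR-bla cells plated 4 h earlier; following 16 h incubation at 37C, cell viability was quantified by CellTiter-Glo luminescence after 30 min at room temperature.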

Chain of Aryl hydrocarbon receptor (Homo sapiens) (P35869 whole entry, looked up): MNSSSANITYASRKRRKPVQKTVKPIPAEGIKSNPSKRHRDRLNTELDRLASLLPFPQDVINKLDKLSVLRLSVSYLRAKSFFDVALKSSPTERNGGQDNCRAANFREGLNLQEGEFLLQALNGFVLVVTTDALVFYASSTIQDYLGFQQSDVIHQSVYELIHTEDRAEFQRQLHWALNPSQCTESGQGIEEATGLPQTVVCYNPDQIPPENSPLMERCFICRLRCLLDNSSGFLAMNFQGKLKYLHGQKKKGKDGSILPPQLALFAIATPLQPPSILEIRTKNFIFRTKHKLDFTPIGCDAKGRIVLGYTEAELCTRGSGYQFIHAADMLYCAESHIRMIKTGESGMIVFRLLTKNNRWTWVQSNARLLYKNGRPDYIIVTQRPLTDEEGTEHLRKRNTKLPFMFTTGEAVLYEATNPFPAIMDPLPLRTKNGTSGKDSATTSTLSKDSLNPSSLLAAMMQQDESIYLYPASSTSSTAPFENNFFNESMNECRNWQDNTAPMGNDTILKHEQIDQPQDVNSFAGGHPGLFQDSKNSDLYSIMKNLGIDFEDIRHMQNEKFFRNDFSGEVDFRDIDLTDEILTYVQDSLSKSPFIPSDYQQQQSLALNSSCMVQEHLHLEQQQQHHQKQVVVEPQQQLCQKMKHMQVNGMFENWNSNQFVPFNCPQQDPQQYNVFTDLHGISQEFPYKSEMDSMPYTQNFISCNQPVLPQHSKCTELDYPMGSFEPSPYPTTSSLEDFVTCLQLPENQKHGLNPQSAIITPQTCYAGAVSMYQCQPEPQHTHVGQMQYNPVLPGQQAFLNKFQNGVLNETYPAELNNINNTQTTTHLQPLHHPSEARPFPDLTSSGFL
Chain of Peroxisome proliferator-activated receptor gamma (Homo sapiens) (P37231 whole entry, looked up): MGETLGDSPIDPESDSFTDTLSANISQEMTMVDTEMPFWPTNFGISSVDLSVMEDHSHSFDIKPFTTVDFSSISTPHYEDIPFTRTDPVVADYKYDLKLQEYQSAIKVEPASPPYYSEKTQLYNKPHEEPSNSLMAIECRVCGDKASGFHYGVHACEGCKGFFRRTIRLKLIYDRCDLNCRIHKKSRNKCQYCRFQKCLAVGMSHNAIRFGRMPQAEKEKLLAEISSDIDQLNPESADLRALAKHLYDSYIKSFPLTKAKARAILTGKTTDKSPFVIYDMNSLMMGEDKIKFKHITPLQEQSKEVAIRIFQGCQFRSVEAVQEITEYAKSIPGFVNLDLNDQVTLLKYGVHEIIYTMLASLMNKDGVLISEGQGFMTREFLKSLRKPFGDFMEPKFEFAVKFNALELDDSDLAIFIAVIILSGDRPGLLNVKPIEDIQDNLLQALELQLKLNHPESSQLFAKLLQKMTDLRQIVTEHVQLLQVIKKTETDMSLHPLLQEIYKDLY
Chain of Bile acid receptor (Homo sapiens) (Q96RI1 whole entry, looked up): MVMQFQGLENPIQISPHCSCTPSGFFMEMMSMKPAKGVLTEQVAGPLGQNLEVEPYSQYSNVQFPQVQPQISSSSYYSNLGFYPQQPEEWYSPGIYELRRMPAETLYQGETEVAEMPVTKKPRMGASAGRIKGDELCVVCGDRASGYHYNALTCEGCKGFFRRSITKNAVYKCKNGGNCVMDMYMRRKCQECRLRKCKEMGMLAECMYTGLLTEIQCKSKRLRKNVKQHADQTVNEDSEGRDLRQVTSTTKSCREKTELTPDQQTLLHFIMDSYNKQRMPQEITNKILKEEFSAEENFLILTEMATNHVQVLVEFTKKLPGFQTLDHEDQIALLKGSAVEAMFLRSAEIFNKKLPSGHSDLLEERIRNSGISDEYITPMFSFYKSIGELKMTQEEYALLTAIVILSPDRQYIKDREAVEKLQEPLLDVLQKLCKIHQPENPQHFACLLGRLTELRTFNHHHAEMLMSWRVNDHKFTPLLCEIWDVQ
Chain of Vitamin D3 receptor (Homo sapiens) (P11473 whole entry, looked up): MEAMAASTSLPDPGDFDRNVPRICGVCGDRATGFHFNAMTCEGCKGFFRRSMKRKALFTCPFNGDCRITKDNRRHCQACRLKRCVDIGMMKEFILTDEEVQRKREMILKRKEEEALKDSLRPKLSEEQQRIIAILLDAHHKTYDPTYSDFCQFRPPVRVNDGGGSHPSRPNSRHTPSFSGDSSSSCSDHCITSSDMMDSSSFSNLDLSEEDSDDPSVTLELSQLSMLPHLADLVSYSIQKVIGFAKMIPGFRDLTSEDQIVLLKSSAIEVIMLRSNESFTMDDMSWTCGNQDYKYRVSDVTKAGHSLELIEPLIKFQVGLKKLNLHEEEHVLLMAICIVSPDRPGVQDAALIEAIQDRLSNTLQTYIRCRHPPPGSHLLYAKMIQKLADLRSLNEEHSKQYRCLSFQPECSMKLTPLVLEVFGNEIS

Turning to `CC(=O)CCc1ccc2c(c1)OCO2`, the Potency result in [1], in test [4], in [5], in test [6], in [7] and in test [9] was “inactive” each time. Also, the Potency entry in test [12] and in test [13] was “inactive” in each case. For the same compound, the result in [2], in test [3], in [8], in test [10], in [11] and in test [14] was inactive. Further, in test [15], the compound was called inactive.

Consider `CCCSP(=S)(OCC)Oc1ccc(Cl)cc1Cl` (centres undefined), for which, in [1], the Potency was 54.5 µM (active). The compound was classed as inactive in test [2], in test [3], in [8], in [10], in test [11] and in test [15]. The outcome in test [17] and in test [18] was inactive. In addition, the Potency result in test [16], in test [4], in test [6], in test [7] and in test [13] was “inactive” in each case.

On to `O=[N+]([O-])c1cc(Cl)c(Cl)c(Cl)c1`, for which the Potency result in [1], in test [4], in test [6], in [9], in test [12] and in test [20] was “inactive” throughout. The outcome in test [2], in test [3], in test [8], in test [19], in test [10] and in test [11] was inactive. In addition, the outcome in test [14], in [15], in test [17] and in test [18] was inactive.

`CCC(Cl)[N+](=O)[O-]` (centres undefined): the Potency result in test [1], in test [4], in test [5], in test [6], in test [7] and in [9] was “inactive” each time. The Potency entry in [12], in test [13] and in [20] was “inactive” throughout. The compound was classed as inactive in test [2], in test [3], in test [8], in test [19], in test [10] and in test [11]. Besides, the compound was called inactive in test [14], in test [15], in test [17] and in [18].

Regarding `CCC/C(=N\OCC)C1=C(O)CC(CC(C)SCC)CC1=O` (centres undefined), the Potency result in [1], in [16], in [6], in [7], in test [9] and in test [13] was “inactive” each time. Besides, the outcome in [2], in test [3], in test [10], in [15] and in [17] was inactive.

Consider `CCOC(=O)N(C)C(=O)CSP(=S)(OCC)OCC`, for which the Potency in [1] is 15.4 µM (active). In addition, the call in test [2], in test [3], in test [8], in test [10], in test [14] and in [15] was inactive. For the same compound, in test [17], the compound was called inactive. In addition, the Potency entry in [16], in test [4], in test [6], in [7], in [13] and in test [20] was “inactive” each time.

In the case of `CCC(=O)c1ccccc1`, the Potency entry in test [1], in test [4], in test [6], in test [7], in test [9] and in [12] was “inactive” in each case. Further, the Potency result in test [13] and in [20] was “inactive” throughout. Further, the call in test [2], in test [3], in [8], in test [19], in test [11] and in test [14] was inactive. Moreover, the result in test [15], in test [17] and in test [18] was inactive.

Take `O=C(Oc1ccc(Br)cc1)N1CCN2CCC1CC2`: the Potency entry in [1], in test [16], in test [6], in test [7], in test [9] and in test [13] was “inactive” in each case. In addition, the Potency entry in [20] was “inactive”. Besides, the compound was classed as inactive in test [2], in [3], in test [8], in test [19], in test [10] and in test [11]. The result in [15], in test [17] and in test [18] was inactive.

As for `ClCC(Cl)(Cl)Cl`, the Potency result in test [1], in test [16], in test [5], in test [6], in test [7] and in test [9] was “inactive” each time. Also, the Potency entry in test [12] and in [20] was “inactive” throughout. Besides, the compound was classed as inactive in test [2], in test [3], in test [8], in test [19], in test [10] and in test [11]. Besides, the outcome in test [14], in test [15] and in test [18] was inactive.
